Reference: the supplement of paper PMC11732987, “Enantioselective OTUD7B fragment discovery through chemoproteomics screening and high-throughput optimisation” (Communications Chemistry, 2025)
Values without a mark were called inactive.

Assays:
Test in all cases: log2 ratio of Biotin-Ahx-Ub-VS probe labelling (fragment/DMSO); higher = less target engagement (more negative = stronger competition), active = hit call of the paper (q ≤ 0.05, log2 ratio ≤ -1)
Conditions in all cases: compound concentration: 200 uM; treatment time: 3 h
[1] = biological target: T1, USP19 (UniProt O94966)
T1 sequence (whole entry): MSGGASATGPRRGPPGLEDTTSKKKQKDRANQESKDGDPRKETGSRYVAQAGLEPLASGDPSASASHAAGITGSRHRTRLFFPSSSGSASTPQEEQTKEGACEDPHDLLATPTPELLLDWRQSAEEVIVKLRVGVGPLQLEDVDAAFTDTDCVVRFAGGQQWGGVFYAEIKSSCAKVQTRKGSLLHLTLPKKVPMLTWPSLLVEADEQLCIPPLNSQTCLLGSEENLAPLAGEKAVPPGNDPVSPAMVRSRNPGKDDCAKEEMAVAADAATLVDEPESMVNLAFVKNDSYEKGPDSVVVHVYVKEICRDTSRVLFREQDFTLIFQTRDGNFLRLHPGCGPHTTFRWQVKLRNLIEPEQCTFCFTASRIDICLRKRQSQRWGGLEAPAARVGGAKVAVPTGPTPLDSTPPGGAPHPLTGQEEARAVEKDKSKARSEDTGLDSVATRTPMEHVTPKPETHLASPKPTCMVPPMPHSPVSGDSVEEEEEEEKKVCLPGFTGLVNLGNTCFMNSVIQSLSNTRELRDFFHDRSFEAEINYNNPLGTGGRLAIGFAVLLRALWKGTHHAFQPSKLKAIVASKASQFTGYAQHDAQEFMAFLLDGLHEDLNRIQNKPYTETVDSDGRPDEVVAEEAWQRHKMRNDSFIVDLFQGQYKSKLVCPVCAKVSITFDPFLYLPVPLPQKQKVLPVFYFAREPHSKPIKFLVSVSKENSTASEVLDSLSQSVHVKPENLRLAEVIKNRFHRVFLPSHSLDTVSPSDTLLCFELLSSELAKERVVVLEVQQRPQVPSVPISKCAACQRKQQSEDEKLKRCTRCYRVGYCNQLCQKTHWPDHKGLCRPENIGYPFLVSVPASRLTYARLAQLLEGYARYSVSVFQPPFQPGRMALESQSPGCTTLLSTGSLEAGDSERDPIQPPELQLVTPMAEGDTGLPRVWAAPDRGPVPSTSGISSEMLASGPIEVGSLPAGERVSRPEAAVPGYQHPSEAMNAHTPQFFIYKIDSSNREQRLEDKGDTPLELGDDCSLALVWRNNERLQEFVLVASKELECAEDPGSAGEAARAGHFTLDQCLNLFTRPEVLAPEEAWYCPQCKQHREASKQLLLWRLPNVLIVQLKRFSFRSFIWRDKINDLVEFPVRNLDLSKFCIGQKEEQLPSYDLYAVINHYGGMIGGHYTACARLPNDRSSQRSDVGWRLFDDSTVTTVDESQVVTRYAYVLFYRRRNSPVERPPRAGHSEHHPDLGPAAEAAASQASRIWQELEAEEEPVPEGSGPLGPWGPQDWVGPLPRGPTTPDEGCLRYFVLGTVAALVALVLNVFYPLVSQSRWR
Method in brief: (§1)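 HEK293T lysate (495 µg per sample, in Tris/CHAPS/IGEPAL buffer with protease inhibitors) was exposed in triplicate for 3 h to fragment at 200 µM or to vehicle, then to Biotin-Ahx-Ub-VS at 0.5 µM final for 1 h. Labelled DUBs were enriched on NeutrAvidin, digested with LysC and trypsin, and analysed by diaPASEF LC-MS/MS. Spectronaut label-free quantities were normalised to the global median, and values are average log2 ratios of fragment over vehicle from an unpaired t-test. Only proteins with ≥2 unique peptides were used.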

[2] = biological target: USP24 (UniProt Q9UPU5)
USP24, sequence (Q9UPU5 whole entry): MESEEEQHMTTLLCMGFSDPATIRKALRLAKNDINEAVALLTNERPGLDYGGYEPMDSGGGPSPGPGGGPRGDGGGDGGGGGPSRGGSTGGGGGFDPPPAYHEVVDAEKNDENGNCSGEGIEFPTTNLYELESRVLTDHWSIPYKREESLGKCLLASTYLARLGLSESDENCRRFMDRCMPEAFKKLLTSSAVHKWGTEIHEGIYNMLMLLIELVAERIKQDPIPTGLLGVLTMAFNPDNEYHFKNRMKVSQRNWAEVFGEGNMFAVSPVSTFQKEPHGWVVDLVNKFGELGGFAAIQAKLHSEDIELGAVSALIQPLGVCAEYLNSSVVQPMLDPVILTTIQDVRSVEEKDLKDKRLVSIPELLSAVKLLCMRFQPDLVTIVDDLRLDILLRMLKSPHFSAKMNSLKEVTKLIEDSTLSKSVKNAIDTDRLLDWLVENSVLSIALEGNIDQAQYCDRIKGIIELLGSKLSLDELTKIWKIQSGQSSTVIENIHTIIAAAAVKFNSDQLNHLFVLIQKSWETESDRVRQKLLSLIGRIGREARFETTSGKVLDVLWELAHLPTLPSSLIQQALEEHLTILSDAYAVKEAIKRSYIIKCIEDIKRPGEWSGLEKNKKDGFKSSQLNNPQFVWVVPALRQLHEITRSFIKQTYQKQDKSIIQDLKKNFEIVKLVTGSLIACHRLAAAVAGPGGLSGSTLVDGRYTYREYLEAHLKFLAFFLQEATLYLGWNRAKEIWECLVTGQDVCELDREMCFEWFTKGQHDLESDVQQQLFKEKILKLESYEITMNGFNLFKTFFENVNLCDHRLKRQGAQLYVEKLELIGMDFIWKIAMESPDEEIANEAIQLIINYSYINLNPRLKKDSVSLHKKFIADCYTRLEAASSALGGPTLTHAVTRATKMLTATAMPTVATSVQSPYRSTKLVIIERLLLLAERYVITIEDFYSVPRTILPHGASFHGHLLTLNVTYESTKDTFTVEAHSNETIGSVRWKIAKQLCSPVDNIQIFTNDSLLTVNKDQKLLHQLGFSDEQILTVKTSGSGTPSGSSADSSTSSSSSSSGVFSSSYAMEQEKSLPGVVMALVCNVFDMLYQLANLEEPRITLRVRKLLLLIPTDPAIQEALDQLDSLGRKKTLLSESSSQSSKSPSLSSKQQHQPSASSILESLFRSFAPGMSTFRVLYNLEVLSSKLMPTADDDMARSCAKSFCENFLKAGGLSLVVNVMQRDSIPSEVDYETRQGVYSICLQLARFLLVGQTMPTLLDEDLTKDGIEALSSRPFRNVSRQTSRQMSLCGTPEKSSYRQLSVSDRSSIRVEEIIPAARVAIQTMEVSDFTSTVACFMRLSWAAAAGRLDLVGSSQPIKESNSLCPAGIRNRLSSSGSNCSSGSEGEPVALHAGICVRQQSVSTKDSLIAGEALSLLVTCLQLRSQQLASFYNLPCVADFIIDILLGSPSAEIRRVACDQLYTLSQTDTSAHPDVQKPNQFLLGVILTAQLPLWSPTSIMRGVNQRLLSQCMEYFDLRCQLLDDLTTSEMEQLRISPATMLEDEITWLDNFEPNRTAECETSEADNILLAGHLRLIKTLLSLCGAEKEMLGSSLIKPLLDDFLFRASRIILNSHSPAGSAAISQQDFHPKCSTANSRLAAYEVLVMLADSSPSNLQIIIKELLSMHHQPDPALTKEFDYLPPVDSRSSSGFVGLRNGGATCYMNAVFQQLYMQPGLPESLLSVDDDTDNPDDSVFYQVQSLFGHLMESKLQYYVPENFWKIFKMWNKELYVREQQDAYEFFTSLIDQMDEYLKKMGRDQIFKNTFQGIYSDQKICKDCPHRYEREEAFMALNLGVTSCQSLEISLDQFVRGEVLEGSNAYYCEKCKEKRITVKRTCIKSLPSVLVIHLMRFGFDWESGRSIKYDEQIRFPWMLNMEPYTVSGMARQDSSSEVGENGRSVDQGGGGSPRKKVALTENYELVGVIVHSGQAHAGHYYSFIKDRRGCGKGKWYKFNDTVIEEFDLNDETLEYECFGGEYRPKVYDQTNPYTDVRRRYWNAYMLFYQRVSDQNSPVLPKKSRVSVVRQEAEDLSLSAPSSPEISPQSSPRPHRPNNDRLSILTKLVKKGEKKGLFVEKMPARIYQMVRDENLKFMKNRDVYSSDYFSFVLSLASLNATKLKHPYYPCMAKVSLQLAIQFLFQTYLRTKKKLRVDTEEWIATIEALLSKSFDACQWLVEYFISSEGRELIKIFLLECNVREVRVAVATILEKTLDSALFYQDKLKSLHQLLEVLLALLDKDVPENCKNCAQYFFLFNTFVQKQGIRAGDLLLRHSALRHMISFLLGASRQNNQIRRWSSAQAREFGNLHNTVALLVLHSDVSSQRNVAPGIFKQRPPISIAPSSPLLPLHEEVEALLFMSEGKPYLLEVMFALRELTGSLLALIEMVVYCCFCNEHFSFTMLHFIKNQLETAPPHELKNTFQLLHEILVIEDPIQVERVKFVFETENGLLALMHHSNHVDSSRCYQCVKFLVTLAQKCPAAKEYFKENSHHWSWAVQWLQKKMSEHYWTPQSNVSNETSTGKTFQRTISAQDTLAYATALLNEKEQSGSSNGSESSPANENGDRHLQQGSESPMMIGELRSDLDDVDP
Method in brief: as §1

[3] = biological target: T2, USP25 (UniProt Q9UHP3)
T2 sequence (whole entry): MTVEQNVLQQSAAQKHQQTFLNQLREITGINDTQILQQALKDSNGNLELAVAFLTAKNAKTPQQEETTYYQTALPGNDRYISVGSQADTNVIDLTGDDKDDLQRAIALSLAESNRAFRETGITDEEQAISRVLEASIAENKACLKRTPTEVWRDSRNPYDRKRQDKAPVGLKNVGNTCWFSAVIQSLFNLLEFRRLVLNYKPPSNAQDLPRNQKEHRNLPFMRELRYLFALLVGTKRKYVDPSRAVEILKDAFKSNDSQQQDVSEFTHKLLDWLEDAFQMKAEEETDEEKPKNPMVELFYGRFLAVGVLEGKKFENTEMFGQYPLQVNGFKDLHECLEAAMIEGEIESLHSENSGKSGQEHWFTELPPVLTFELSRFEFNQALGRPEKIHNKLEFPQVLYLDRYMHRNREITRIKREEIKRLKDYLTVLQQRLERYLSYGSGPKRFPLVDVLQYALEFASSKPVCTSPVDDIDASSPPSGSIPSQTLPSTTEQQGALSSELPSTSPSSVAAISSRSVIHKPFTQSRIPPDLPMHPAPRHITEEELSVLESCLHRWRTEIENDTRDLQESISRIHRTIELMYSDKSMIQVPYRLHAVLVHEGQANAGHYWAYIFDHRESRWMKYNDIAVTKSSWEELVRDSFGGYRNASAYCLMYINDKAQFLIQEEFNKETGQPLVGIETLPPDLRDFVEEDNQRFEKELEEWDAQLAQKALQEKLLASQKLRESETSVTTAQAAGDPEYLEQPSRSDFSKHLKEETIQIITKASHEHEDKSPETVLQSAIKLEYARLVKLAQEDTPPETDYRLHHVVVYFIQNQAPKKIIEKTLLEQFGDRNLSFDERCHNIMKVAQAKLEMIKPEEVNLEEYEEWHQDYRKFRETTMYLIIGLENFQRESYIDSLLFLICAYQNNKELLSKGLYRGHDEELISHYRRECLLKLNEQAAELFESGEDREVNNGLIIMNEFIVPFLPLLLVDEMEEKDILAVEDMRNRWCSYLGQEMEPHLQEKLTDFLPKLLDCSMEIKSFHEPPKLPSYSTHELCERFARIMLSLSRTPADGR
Method in brief: as §1

[4] = biological target: T3, USP28 (UniProt Q96RU2)
T3 sequence (whole entry): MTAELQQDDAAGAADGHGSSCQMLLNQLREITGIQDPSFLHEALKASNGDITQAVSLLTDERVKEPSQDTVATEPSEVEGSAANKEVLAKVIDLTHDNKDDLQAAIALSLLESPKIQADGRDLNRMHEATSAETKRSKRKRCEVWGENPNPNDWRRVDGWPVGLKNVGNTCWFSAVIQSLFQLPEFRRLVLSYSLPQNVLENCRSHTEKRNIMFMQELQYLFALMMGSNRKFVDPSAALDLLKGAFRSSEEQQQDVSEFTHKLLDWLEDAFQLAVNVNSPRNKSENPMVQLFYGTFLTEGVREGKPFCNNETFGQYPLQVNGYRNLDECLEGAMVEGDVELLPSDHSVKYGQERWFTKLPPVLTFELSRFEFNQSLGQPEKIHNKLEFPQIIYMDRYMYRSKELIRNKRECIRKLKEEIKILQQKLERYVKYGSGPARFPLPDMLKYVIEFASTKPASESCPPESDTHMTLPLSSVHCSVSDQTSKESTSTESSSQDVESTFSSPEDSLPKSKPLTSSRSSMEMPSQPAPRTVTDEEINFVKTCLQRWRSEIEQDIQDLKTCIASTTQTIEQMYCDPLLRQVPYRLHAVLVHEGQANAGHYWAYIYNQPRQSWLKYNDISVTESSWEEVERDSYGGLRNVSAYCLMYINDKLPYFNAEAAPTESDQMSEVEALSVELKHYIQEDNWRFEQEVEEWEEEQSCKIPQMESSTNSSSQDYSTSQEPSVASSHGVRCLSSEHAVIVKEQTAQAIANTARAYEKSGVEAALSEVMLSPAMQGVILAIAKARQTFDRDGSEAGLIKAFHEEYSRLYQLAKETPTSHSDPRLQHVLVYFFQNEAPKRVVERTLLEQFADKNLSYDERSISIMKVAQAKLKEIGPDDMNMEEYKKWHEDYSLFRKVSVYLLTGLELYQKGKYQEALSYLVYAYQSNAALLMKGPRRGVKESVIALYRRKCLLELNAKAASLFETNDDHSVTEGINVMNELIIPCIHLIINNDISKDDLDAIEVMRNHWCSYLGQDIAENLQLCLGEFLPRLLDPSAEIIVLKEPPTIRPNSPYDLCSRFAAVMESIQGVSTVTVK
Method in brief: as §1

Compound: CN(C)C(=O)c1ccc(NC(=O)CCl)cc1
- log2 ratio of Biotin-Ahx-Ub-VS probe labelling [1]: -0.166
- log2 ratio of Biotin-Ahx-Ub-VS probe labelling [2]: -0.00912
- log2 ratio of Biotin-Ahx-Ub-VS probe labelling [3]: -1.1 (active)
- log2 ratio of Biotin-Ahx-Ub-VS probe labelling [4]: -1.47 (active)
